# PubChem BioAssay AID463190 (Sanford-Burnham Center for Chemical Genomics, 2010)
# In all, about 330,000 compounds went through this assay and about 7,300 (2.2%) were called active. The sample holds actives, similar compounds and a random draw of the others, so the mix is not that of the screen. A number with no mark means an inactive call.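 The calls were made as follows: active = inhibition of at least 40%; inactive = the rest.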
# Experiment: growth inhibition of tim10-1 ts yeast – luminescence, uHTS, primary screen (AID 463190);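 also: mutant grown at 25 °C; 0% = DMSO wells with yeast and 100% = wells holding no yeast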
# Conditions: S. cerevisiae tim10-1 ts strain growth, BacTiter-Glo, 24 h; at 20 µM; stronger effect = higher value
row,SMILES,inhibition
1,O=C1C=C(c2cc(C(F)(F)F)cc(C(F)(F)F)c2)C[C@@H](c2ccc3c(c2)OCO3)C1,-2.52%
2,CCc1ccccc1NC(=O)Cc1cn(C)c2ccccc12,24.8%
3,C/C=C/c1ccc(OCCCCN2CCC(C)CC2)c(OC)c1,15.8%
4,O=C1C(=O)N(CCN2CCOCC2)C(c2ccccn2)/C1=C(/O)c1ccc(Cl)cc1 (stereo unspecified),13.6%
5,COCCCN(C(=S)Nc1c(C)cc(C)cc1C)C(C)c1ccncc1 (stereo unspecified),21.3%
6,O=C(NCCc1ccccc1)Oc1ccc(Cl)cc1,13.9%
7,CC/C(=N\O)C(C)(C)/[N+]([O-])=C/c1ccc(Br)cc1,5.1%
8,Cc1cccc(NC(=S)NCCN(C2CCCCC2)C2CCCC2)c1,28.1%
9,COc1ccc(C2=NN(C(C)=O)C(c3ccccc3)C2)cc1 (stereo unspecified),19.4%
10,Cc1ccc(CNC(=O)C2(C(F)(F)F)C/C(=C\Cc3ccccc3)CCCO2)o1 (stereo unspecified),29.8%
11,COc1ccccc1NC(=O)C1=C(C)Nc2nnnn2C1c1cccc(Br)c1 (stereo unspecified),42.4% (active)
12,CCOC(=O)N/N=C/c1cccnc1,5.36%
13,ONC(=Nc1ccccc1)c1ccccc1Cl,18.6%
14,CCOc1ccccc1/C=c1\sc2nc(-c3ccco3)nn2c1=O,54.3% (active)
15,Cc1ccc(SCC2=NNC(=O)C2)cc1,33.5%
16,CC(c1cccnc1)N(CCN(C)C)C(=O)Nc1ccc(Cl)c(Cl)c1 (stereo unspecified),4.37%
17,COc1ccc(NC(=O)CCCN2C(=O)C(c3ccccc3)Oc3cccnc32)cc1 (stereo unspecified),37%
18,O=C(Cc1ccccc1)Nc1ccc(C(=O)Nc2ccccc2C(=O)O)cc1,1.08%
19,CCCCn1ccnc1C(=O)c1cccc(S(=O)(=O)N2c3ccccc3CC2C)c1 (stereo unspecified),29.3%
20,CCOC(=O)c1cc2cc(-c3c(C(=O)OCC)oc4cc(O)cc(O)c4c3=O)ccc2o1,27.5%
21,Cc1ccc2nc(NCCCNC(=O)c3cnccn3)c(C#N)cc2c1,8.4%
22,CCN(Cc1ccncc1)C(=O)CCc1ccccc1,-0.112%
23,CCOc1ccc(C(c2c(C)[nH][nH]c2=O)c2c(C)[nH][nH]c2=O)cc1OCC,45.9% (active)
24,CC(C)NC(=O)/C(C#N)=C\c1ccc(N(C)C)c(Br)c1,53.6% (active)

row,SMILES,inhibition
1,C#CCOCCOCCOCCNc1nc(N2CCN(C(=O)[C@H](CO)n3cc([C@@H](N)C(C)C)nn3)CC2)nc(N2CCN(C(=O)[C@H](CCC(=O)O)n3cc([C@@H](N)[C@H](C)CC)nn3)CC2)n1,9.15%
2,CCN(CC)S(=O)(=O)c1ccc(N2CCCC2)c(NC(=O)c2ccc([N+](=O)[O-])o2)c1,31.3%
3,CCc1n[nH]c(=S)n1/N=C/c1c[nH]c2ccc(Br)cc12,12%
4,CNC[C@@H]1Oc2c(NS(C)(=O)=O)cccc2C(=O)N([C@@H](C)CO)C[C@H]1C,-4.12%
5,CC(OC(=O)c1ccccc1OCc1ccc(Cl)cc1)C(N)=O (stereo unspecified),-12.2%
6,S=c1[nH]nc(-c2ccco2)n1/N=C/c1ccc(Br)s1,22.5%
7,CCn1c(=O)c([N+](=O)[O-])c(NCc2ccc3c(c2)OCO3)c2ccccc21,2.3%
8,COCCCNS(=O)(=O)c1cccc(S(=O)(=O)c2cccc(S(=O)(=O)NCCCOC)c2)c1,2.99%
9,COc1ccccc1CNC(=O)CCCN1C(=O)NC2(CCCC2)C1=O,6.1%
10,COc1ccc(C(=O)N2CCC(C(=O)Nc3cccc(C)c3)CC2)cc1OC,-7.58%
11,C=CCOC(=O)C1=C(C)N=C2SCCC(=O)N2C1/C=C/c1ccccc1OC (stereo unspecified),5.92%
12,Cc1cc(C)c(S(=O)(=O)c2ccccc2)c(OC(=O)c2c(F)cccc2Cl)n1,42.6% (active)
13,COc1cc(Cl)c(C)cc1NC(=O)CSc1nnc(-c2ccco2)n1CC(C)C,42.7% (active)
14,Cc1ccc(COC(=O)CN2C(=O)NC3(CCCC3)C2=O)cc1,23.6%
15,O=C(O)CC12CC3CC(C1)CC(n1ncc(NCc4ccc(F)cc4)c(Cl)c1=O)(C3)C2,0.72%
16,Cc1c(C(=O)NCCN2CCOCC2)sc2nc(-c3ccc(F)cc3)cn12,4.04%
17,Nc1ccccc1Sc1ccc(C(F)(F)F)cc1[N+](=O)[O-],40.4% (active)
18,ONC(=Nc1ccc(Cl)cc1)c1ccccc1Cl,42.6% (active)
19,Cc1cc(C)cc(OCC(=O)NNC(=O)CCN2C(=O)c3ccccc3C2=O)c1,9.29%
20,O=C(/C=C/c1ccc(Cl)cc1Cl)NCc1ccco1,41.9% (active)
21,CCc1ccc(C2C(C#N)=C(N)N(N(C)C)C3=C2C(=O)CCC3)s1 (stereo unspecified),16.4%
22,O=C(c1cccc(Cl)c1)N1CCN(Cc2ccccc2)CC1,-7.29%
23,CCOc1ccc(CN2CCN(Cc3ccon3)CC2CCO)cc1 (stereo unspecified),9.62%
24,O=C(NCc1ccccc1)C(c1cccnc1)N(C(=O)c1csnn1)c1ccc(F)cc1 (stereo unspecified),-25%

row,SMILES,inhibition
1,Cc1oc2cc(Br)c(O)c(Br)c2c1C(=O)c1ccccc1,41.8% (active)
2,CCCNC(=O)c1ccc(N2CCC3(CC2)CC(c2ccc(Cl)cc2)=NO3)c([N+](=O)[O-])c1,7.65%
3,O=C1c2ccccc2C(=O)c2c1cccc2N1CCN(CCO)CC1,15.9%
4,FC(F)(F)c1nnc2c3ccccc3c(Cl)nn12,17.8%
5,CS(=O)(=O)N(Cc1ccccc1)c1ccc(C(=O)NN=C2CCCCCC2)cc1,17.2%
6,C=CCNc1nc(Nc2ccc(Cl)cc2)nc(OC)n1,43.2% (active)
7,Cc1nc(NC(=O)CN(C)S(=O)(=O)c2ccc(Cl)cc2)sc1C,4.21%
8,CCNC(=S)N(CCc1c(C)[nH]c2ccc(C)cc12)Cc1ccco1,45.6% (active)
9,COc1ccc(/C(=N\O)c2nccc3cc(OC)c(OC)cc23)cc1OC,17.4%
10,O=C(O)c1cccc2c1C(=O)N(C1CCCC1)C2,8.44%
11,CCOC(=O)Cc1csc(SCC(=O)Nc2ccc(C)cc2F)n1,18.9%
12,Cc1ccc(NCc2n[nH]c(=S)n2-c2ccccc2)cc1Cl,23%
13,CC(C)(C)Nc1nc(-c2ccccn2)nc2ccccc12,-7.74%
14,Cc1nonc1C(=O)N/N=C/c1ccc(O)cc1,51.4% (active)
15,Cc1noc(C)c1CCC(=O)N1CCCC(CO)(Cc2ccccc2)C1 (stereo unspecified),-14.1%
16,Cc1cc(C)c2c(n1)sc1c(=O)n(-c3ccccc3)c(=O)[nH]c12,4.48%
17,CCC(=O)Nc1nc(C)c(C(=O)Nc2cccc(Cl)c2)s1,2.36%
18,Cn1c(=O)c2c(nc(SCC(=O)Nc3ccccc3N3CCCCC3)n2C)n(C)c1=O,-4.92%
19,CCN(Cc1ccccc1)C(=O)CCS(=O)(=O)c1ccc2c(c1)oc(=O)n2C,-13%
20,O=[N+]([O-])c1ccc2nc(-c3ccccn3)[nH]c2c1,34.1%
21,O=C(CN1CCCC1)Nc1sc2c(c1C(=O)Nc1ccccc1)CCCC2,2.11%
22,CCOC(=O)c1c(Cc2ccc(Cl)cc2)c[nH]c1C,29.9%
23,O=c1[nH]n(-c2ccc([N+](=O)[O-])cc2)c(=O)c2ccccc12,-4.91%
24,Cc1onc(C(=O)NCc2ccc(F)cc2)c1[N+](=O)[O-],5.1%

row,SMILES,inhibition
1,COc1ccccc1N1CCN(C(=O)c2ccc(Cl)c(S(=O)(=O)N3CCCC3)c2)CC1,22%
2,Cc1ccc(C)c(N2CCN(C(=O)CCc3nc(-c4cccc(C(F)(F)F)c4)no3)CC2)c1,17.8%
3,CC(C)(CNC(=O)c1cc(=O)[nH]c2ccccc12)N1CCOCC1,-7.73%
4,CC(Nc1ccccc1)c1cccnc1 (stereo unspecified),-3.38%
5,CN(C(=O)CSc1nnc(Nc2ccccc2)s1)C1CCS(=O)(=O)C1 (stereo unspecified),8.97%
6,COc1ccccc1C(=O)NC(=S)Nc1ccccc1N1CCCCC1,41.9% (active)
7,O=C(c1ccccn1)c1ncc(C(F)(F)F)cc1Cl,7.58%
8,CCN(CC)S(=O)(=O)c1cc(C(=O)Nc2cc(S(=O)(=O)N3CCOCC3)ccc2N2CCCC2)ccc1F,3.43%
9,COc1cc([N+](=O)[O-])ccc1NC(=O)CN1CCCC1,6.08%
10,COc1ccc(CNC(=O)COc2ccccc2C(=O)c2cnn(-c3ccccc3)c2)cc1OC,4.14%
11,Cc1ccc(NS(=O)(=O)c2c(C)[nH]c(=O)[nH]c2=O)cc1C,0.26%
12,COCCNC(=O)CSc1nc2c(n1-c1ccccc1)CCCC2,12%
13,COc1ccccc1/C=C/C(=O)NC1CC2CCC1C2 (stereo unspecified),19.5%
14,Cc1ccc(-c2csc(NCCc3nc4cc(Cl)c(Cl)cc4n3CCOCCO)n2)cc1,33.4%
15,O=C(CN(C(=O)c1csnn1)c1cccc(Cl)c1)NC1CCCC1,17.6%
16,CCCCCCCC(=O)NC(Nc1ccccc1OC)C(Cl)(Cl)Cl (stereo unspecified),-1.41%
17,Clc1ccc(Nc2ccc3ccccc3n2)cc1,54.1% (active)
18,CCn1c(/C=C/c2ccc([N+](=O)[O-])o2)nc2ccccc2c1=O,69.9% (active)
19,Cc1ccsc1C(=O)OCC(=O)c1cc(C)n(CC2CCCO2)c1C (stereo unspecified),33%
20,O=C1C2(c3ccccc3)CN(CCCO)CC1(c1ccccc1)CN(CCCO)C2,13.9%
21,CNC(=O)/C(C#N)=C/c1c(F)cccc1Cl,55.4% (active)
22,CCc1nc2nc(C)c(NS(=O)(=O)c3ccc4c(c3)CCCC4)c(=O)n2[nH]1,-10.4%
23,Cc1ccc(S/C(=N\S(=O)(=O)c2ccc(Cl)cc2)c2ccccc2)cc1,41.3% (active)
24,Fc1ccc(/C=N/Nc2nc(-c3cccnc3)nc3ccccc23)cc1,43.3% (active)
